The record followed here is PubChem BioAssay (NCATS).

Inconclusive results are not listed. Active and inactive are the calls of the source. Unless noted, the call rests on the fitted dose curve; in most records, active means well fitted curve in the direction sought with a large enough effect; inconclusive means small, poorly fitted or top-dose-only effect, or another doubt; inactive means no such curve, though single readings can be large; an effect the other way counts as inactive or inconclusive.

Assay [1] is described as follows: qHTS for differential inhibitors of proliferation of Plasmodium falciparum line HB3 (AID 1886).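 Further: parasites grown with compound for 72 h before SYBR Green readout.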 Further: potency means the concentration at half of the fitted maximal effect. The settings on record: Potency: Plasmodium falciparum HB3 proliferation inhibition.
In assay [2] the target is Ferritin light chain (Equus caballus) (UniProt P02791). Description: qHTS Validation Assay for Identification of Novel General Anesthetics (AID 2323). Further: series mostly up to about 77 µM. A digest of the protocol: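 10 uM horse-spleen apoferritin + 1-AMA (50% saturated, PBS); cpd pin-transferred, 10 min RT. Ex 380/Em 535 nm endpoint. Activity normalized between free 1-AMA and 1-AMA/apoferritin; 4-parameter Hill fit of concentration-response.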
Chain of Ferritin light chain (Equus caballus) (P02791 2-175 limits assumed): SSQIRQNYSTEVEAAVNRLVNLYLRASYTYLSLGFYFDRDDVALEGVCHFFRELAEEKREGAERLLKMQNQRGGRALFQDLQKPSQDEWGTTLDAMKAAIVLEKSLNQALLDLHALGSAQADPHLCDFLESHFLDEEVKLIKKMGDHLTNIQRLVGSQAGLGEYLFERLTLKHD

Assay [3] deals with ATP-dependent DNA helicase Q1 (Homo sapiens) (UniProt P46063). Description: qHTS Validation Assay for Inhibitors of RecQ-Like Dna Helicase 1 (RECQ1) (AID 2353). Further: potency means the concentration at half of the fitted maximal effect. A digest of the protocol: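 50 nM RECQ1T1 preincubated 15 min with compound in Tris pH 8.0 buffer with MgCl2, DTT, Tween-20 and 2.5 ug/ml poly(dI-dC); started with 200 nM TAMRA/BHQ-2 forked duplex and 2 mM ATP. Unwinding read as fluorescence (525/598 nm), two reads 2 h apart.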
Chain of ATP-dependent DNA helicase Q1 (Homo sapiens) (P46063 whole entry, looked up): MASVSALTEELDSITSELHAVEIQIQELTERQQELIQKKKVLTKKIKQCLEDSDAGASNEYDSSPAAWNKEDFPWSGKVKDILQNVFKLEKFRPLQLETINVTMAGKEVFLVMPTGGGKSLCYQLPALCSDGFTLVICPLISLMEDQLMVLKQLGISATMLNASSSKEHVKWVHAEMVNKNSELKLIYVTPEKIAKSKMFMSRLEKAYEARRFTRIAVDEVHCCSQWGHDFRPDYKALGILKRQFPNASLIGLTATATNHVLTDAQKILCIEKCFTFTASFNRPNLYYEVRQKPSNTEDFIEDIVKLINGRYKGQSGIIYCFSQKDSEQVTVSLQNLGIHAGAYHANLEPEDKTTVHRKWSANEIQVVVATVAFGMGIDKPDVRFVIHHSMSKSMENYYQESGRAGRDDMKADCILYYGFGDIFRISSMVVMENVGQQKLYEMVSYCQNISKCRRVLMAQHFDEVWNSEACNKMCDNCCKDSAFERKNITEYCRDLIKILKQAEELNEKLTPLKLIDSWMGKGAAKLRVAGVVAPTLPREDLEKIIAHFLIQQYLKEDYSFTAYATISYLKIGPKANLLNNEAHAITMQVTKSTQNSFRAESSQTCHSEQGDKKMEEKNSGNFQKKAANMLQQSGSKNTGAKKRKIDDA
A general note: Quantitative high-throughput screening tests each substance at several concentrations.

The nature of assay [4]: Validation screen for inhibitors of Lassa infection (AID 463096; calls by dose curve; further: potency means the concentration at half of the fitted maximal effect).
A short description of assay [5]: Validation screen for small molecules that induce DNA re-replication in MCF 10A normal breast cells (AID 463097). Further: nearly all actives have a fitted effect of over 60% in size. Further: potency means the concentration at half of the fitted maximal effect. A digest of the protocol: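 250 MCF 10A cells/well; compound pin-transferred; 48 hr, 37 C, 5% CO2; Hoechst 40 min; imaged 405/500-530 nm. Hits = more high-intensity nuclei.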
Assay [6] in a line: qHTS Assay for Identification of Small Molecule Inducers of Hypoxia Response (AID 2120; active means well fitted curve in the direction sought with a large enough effect in the signal ratio, with a control signal flat, not every such curve was filed as active; the % refers to the signal ratio). A digest of the protocol:
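HRE-bla ME-180 cells in Opti-MEM with 0.5% dialyzed FBS, pre-plated 4-5 h, then compound titration for 17 h at 37 degrees Celsius. CCF4 loaded 2.5 h at room temperature; 460/530 nm ratio gave %Activity and AC50 for induction.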

Assay [7] can be described thus: High Content Imaging Cell-Based qHTS for Inhibitors of the mTORC1 Signaling Pathway in MEF Cells (AID 2667). Further: potency means the concentration at half of the fitted maximal effect. The essentials: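 WT MEFs (Tsc2-/-, p53-/- re-expressing Tsc2), in DMEM + 10% FBS, were treated with compound for 24 h at 37 C. Cells were then fixed and stained for phospho-rpS6 Ser235/236 with propidium iodide as cell count. Values are % positive cells, with thresholds set against rapamycin-treated cells.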

A short description of assay [8]: Cytometry Cell-Based qHTS for Inhibitors of the mTORC1 Signaling Pathway in MEF cells (AID 2668). Further: potency means the concentration at half of the fitted maximal effect. The essentials:
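Read-out: phospho-rpS6 Ser235/236 immunofluorescence normalized to propidium iodide intensity, scored as % active cells against a rapamycin (7.5 nM) threshold. Cells: Tsc2-/-, p53-/- MEFs stably expressing WT Tsc2, compound-treated 24 hrs at 37 degree Celsius.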

Assay [9] concerns the target Ubiquitin carboxyl-terminal hydrolase 2 (Homo sapiens) (UniProt O75604). Kind of assay: qHTS Validation Assay for Inhibitors of Ubiquitin-specific Protease USP2a Using CHOP2 as the Reporter (AID 463106). Further: potency means the concentration at half of the fitted maximal effect. A digest of the protocol:
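USP2 core (10 nM final) was preincubated with compound 30 min at RT in pH 8.0 Tris/CaCl2/beta-ME/CHAPS buffer. Ub-CHOP2 and reporter substrate (25 nM final each) were then added, with fluorescence (Ex 485/Em 531) read after 60 min. Data were normalized to NEM full inhibition and fitted to concentration-response curves.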

The target of assay [10] is DNA polymerase III PolC-type (Bacillus subtilis (strain 168)) (UniProt P13267). Kind of assay: qHTS Validation Assay for the Inhibitors of DNA Replication in Gram-Positive Bacteria (AID 485295). Further: potency means the concentration at half of the fitted maximal effect. A digest of the protocol:
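PicoGreen fluorescence (ex 480–485/em 535–540 nm) reports dsDNA synthesized on ssM13Gori template with dNTPs/NTPs. Enzyme: holoenzyme rebuilt from purified PolC, beta subunit, SSB and primase. Compound preincubated before substrate addition; RT throughout.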

In assay [11] the target is Tumor susceptibility gene 101 protein (Homo sapiens) (UniProt Q99816). Description: qHTS Validation Assay for Iinhibitors of HIV-1 Budding by Blocking the Interaction of PTAP/TSG101 (AID 485342; calls by dose curve). A digest of the protocol:
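FP read-out: FITC-PTAP peptide, 50 nM final, binding Tsg101 binding domain, 10 uM final; 20 min r.t.; 10 mM HEPES pH 7.5, 0.15 M NaCl, 0.01% Tween 20, 3 mM EDTA, 0.1 mM TCEP.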

Assay [12] in a line: qHTS Validation Assay to Find Inhibitors of Chronic Active B-Cell Receptor Signaling (AID 485345; active means well fitted curve in the direction sought with a large enough effect in the main read-out, with a control signal flat, not every such curve was filed as active). A digest of the protocol: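 TMD8 ABC-DLBCL cells stably carrying doxycycline-inducible IkappaBalpha–green luciferase fusion plus unfused red luciferase; compounds 46 uM to 3 nM, 4 h at 37C with doxycycline. Corrected green/red luminescence ratio normalized to 10 uM MG-132 and basal cell wells; curves fitted.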

For assay [13], the target named is Beta-2 adrenergic receptor (Homo sapiens) (UniProt P07550). Description: qHTS validation assay of beta-arrestin-biased ligands of beta2-adrenergic receptor (AID 485366). The essentials:
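Luminescence from a tTA-responsive luciferase, induced when recombinant beta-arrestin is recruited to recombinant beta2-AR, served as the agonism signal. Cells were exposed to compound for 18 hr at 37 degrees C; titrations spanned up to 46 microM.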

Assay [14] concerns the target ATP-dependent 6-phosphofructokinase (Trypanosoma brucei brucei) (UniProt O15648). Description: qHTS Validation Assay to Find Inhibitors of T. brucei phosphofructokinase (AID 485368). Further: potency means the concentration at half of the fitted maximal effect. The essentials:
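Activity was normalized between 1x (1.25 nM) PFK wells as no inhibition and enzyme-free wells as full inhibition, from luminescence after ADP-Glo detection of ADP made from 0.5 mM F6P and 0.1 mM ATP over 45 min.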

Assay [15] has as its target RecQ-like DNA helicase BLM (Homo sapiens) (UniProt P54132). Description: qHTS Validation Assay for Inhibitors of Bloom's syndrome helicase (BLM) (AID 2364). Further: potency means the concentration at half of the fitted maximal effect. A digest of the protocol: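 50 nM BLM preincubated 15 min at room temperature with compound in pH 8.0 Tris buffer containing 2.5 ug/ml poly(dI-dC); started with 200 nM TAMRA/BHQ-2 forked duplex and 2 mM ATP (final). Unwinding read as TAMRA fluorescence increase, two reads 2 h apart.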

Assay [16] in a line: High Content Imaging Cell-Based qHTS for Inhibitors of the mTORC1 Signaling Pathway in MEF (Tsc2-/-, p53-/-) Cells (AID 2666).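 Further: percent of cells scored positive for phospho-rpS6 Ser235/236 immunostaining by imaging.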 The essentials:
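Phospho-rpS6 (Ser235/236) immunofluorescence, normalized and scored as % positive cells using rapamycin and DMSO controls, was read in empty-vector Tsc2-/-, p53-/- MEFs after 24 h compound exposure at 37 C; propidium iodide counted cells.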

A short description of assay [17]: qHTS Assay for Modulators of Human Peripheral Myelin Protein 22 (PMP22) Expression/Activity (AID 1967; active means well fitted curve in the direction sought with a large enough effect in the signal ratio; the % refers to the signal ratio). A digest of the protocol:
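Mouse MSC80 Schwann line, Pmp22 promoter–CBG68 reporter, EF-alpha–CBR internal control. 24h compound exposure, 37 °C/5% CO2, DMEM + 10% FBS. Readout: corrected green/red luminescence ratio, normalized to untreated cells; concentration-response curves fitted and classified.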

The nature of assay [18]: Cytometric Cell-Based qHTS for Inhibitors of the mTORC1 Signaling Pathway in MEF (Tsc2-/-, p53-/-) Cells (AID 2660).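 Further: percent of cells above a phospho-rpS6 to PI ratio cutoff in each well; series mostly up to about 38 µM.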 A digest of the protocol:
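Percent of cells positive for normalized phospho-S6 staining is reported, with the cutoff set from rapamycin (7.5 nM) versus DMSO wells. Tsc2-/-, p53-/- MEFs received compound for 24 hrs.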

Chain of ATP-dependent 6-phosphofructokinase (Trypanosoma brucei brucei) (O15648 whole entry, looked up): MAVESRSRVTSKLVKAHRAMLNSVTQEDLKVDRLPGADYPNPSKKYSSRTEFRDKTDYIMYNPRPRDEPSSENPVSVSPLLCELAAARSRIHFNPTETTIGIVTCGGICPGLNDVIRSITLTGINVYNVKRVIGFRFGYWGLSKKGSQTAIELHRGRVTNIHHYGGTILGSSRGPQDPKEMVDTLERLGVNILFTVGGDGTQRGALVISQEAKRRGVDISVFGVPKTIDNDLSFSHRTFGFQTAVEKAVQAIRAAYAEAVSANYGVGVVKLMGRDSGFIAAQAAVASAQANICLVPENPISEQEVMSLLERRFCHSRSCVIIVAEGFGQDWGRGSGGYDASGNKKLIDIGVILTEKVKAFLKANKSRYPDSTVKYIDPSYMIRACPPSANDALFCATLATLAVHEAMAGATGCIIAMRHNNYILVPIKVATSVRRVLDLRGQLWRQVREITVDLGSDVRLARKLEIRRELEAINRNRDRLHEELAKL
Chain of DNA polymerase III PolC-type (Bacillus subtilis (strain 168)) (P13267 whole entry, looked up): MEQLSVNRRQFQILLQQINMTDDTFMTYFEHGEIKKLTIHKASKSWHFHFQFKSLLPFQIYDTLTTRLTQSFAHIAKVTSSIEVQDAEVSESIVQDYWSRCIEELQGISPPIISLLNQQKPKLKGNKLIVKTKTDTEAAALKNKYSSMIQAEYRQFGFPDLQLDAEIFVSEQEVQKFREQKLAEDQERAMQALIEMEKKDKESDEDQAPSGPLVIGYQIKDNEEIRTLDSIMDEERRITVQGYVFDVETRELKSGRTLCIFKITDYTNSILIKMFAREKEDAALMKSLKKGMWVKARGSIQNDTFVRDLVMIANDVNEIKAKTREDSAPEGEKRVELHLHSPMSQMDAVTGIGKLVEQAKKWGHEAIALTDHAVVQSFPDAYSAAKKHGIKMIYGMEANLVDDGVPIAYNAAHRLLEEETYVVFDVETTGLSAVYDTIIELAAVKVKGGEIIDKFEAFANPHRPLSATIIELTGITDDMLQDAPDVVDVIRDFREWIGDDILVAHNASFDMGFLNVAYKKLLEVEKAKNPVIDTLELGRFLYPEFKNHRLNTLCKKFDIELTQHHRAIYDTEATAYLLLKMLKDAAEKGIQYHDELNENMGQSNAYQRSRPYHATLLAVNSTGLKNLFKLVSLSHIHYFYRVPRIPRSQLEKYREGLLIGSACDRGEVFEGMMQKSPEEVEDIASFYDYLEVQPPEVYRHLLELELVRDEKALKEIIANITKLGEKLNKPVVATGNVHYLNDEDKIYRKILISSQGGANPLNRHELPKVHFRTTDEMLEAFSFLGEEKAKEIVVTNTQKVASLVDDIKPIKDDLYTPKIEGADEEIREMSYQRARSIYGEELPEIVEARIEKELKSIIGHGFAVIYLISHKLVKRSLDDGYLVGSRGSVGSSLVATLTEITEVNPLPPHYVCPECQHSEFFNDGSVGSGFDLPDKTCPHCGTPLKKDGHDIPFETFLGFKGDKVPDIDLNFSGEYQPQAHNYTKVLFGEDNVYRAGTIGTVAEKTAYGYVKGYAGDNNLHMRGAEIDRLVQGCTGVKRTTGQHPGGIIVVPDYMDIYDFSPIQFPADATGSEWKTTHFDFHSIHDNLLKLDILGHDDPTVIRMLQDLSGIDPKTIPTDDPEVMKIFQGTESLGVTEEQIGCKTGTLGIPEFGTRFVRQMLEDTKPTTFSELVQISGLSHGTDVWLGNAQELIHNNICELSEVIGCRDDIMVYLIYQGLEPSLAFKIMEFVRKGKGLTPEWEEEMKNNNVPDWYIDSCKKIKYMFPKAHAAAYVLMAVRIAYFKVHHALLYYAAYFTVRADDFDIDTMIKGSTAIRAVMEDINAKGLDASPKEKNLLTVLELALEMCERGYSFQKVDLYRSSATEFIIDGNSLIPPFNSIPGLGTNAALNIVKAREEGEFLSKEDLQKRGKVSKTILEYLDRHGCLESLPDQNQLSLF
Chain of Tumor susceptibility gene 101 protein (Homo sapiens) (Q99816 whole entry, looked up, the tested form may be a part): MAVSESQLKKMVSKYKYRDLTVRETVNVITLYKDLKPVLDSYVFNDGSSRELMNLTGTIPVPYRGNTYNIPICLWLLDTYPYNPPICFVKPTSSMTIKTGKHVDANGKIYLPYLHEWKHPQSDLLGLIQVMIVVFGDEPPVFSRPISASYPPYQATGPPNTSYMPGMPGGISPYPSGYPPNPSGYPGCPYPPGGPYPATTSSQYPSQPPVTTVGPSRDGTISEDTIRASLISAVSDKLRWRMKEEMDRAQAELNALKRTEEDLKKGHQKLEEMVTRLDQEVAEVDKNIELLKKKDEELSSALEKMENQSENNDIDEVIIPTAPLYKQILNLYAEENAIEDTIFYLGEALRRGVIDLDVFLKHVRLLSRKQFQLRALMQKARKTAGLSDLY
Chain of Beta-2 adrenergic receptor (Homo sapiens) (P07550 whole entry, looked up): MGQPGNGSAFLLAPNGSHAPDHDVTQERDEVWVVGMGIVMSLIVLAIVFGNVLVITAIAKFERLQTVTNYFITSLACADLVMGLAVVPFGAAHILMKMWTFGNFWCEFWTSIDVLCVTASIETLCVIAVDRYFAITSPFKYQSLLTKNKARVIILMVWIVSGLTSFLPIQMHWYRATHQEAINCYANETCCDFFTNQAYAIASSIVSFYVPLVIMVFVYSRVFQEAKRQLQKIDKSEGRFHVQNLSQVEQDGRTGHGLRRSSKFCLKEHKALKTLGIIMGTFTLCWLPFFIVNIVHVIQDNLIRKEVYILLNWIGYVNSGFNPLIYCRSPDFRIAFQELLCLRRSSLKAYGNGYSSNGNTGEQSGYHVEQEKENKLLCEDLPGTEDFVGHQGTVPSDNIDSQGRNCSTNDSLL
Chain of RecQ-like DNA helicase BLM (Homo sapiens) (P54132 whole entry, looked up): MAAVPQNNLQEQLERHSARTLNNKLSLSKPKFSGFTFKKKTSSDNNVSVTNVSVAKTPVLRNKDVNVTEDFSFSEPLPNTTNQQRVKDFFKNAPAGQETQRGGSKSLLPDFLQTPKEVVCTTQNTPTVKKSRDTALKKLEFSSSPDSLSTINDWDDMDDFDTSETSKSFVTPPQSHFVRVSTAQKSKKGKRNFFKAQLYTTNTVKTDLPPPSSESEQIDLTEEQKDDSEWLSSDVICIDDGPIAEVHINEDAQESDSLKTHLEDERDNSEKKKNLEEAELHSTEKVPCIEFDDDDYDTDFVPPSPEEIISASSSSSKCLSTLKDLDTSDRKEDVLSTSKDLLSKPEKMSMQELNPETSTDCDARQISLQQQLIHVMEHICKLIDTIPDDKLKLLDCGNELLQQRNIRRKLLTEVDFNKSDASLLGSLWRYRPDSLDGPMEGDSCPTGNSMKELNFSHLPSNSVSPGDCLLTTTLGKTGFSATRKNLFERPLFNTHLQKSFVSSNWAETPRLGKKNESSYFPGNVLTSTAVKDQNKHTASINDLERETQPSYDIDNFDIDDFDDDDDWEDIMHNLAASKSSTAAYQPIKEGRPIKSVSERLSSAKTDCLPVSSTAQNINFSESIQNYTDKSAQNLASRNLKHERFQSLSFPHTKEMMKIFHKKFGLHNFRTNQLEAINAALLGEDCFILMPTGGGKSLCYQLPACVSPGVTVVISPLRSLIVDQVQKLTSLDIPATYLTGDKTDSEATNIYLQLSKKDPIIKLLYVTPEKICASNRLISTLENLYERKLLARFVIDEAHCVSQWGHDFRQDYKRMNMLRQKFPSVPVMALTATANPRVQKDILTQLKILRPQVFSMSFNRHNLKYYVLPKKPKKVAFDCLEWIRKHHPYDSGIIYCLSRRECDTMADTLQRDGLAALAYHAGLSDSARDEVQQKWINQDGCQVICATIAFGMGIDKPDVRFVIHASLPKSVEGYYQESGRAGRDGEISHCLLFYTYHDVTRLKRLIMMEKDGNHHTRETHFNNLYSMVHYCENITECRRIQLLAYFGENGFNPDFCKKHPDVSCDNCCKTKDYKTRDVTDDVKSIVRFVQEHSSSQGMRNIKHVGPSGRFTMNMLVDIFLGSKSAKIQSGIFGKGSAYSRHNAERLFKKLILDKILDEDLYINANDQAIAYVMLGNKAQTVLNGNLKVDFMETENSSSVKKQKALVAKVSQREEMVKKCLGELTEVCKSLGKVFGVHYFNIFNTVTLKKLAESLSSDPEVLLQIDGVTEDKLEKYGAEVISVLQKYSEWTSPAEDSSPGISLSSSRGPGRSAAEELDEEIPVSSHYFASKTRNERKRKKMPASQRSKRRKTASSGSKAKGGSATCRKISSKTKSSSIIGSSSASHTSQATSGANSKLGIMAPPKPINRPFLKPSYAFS

With `C[N+]1(C)CCC(OC(=O)C(c2ccccc2)c2ccccc2)CC1`, the Potency in assay [1] is 7.94 µM (active). In addition, the call in assay [2] was inactive. Besides, the Potency result in [3], in assay [4] and in [5] was “inactive” each time.

Regarding `C[C@]12CCC(=O)C[C@@H]1CC[C@@H]1[C@@H]2CC[C@]2(C)[C@@H](O)CC[C@@H]12`, the call in assay [6] was inactive.

`ClCC1CO1` (configuration not stated): the result in [6] was inactive.

On to `CC(=O)c1c(O)c(C)c(O)c(Cc2c(O)c3c(c(C(=O)/C=C/c4ccccc4)c2O)OC(C)(C)C=C3)c1O`, for which the Potency in assay [1] was 5.62 µM (active); in [10], 18.9 µM (active). For the same compound, the Potency result in [7], in assay [8], in assay [9] and in assay [12] was “inactive” throughout. For the same compound, the outcome in assay [11] was inactive.

For the compound `NC(N)=NOCC[C@H](N)C(=O)O`, the Potency result in [1], in [3], in assay [7], in assay [4], in assay [5] and in [9] was “inactive” in each case. Also, the Potency entry in assay [10], in assay [12] and in assay [14] was “inactive” in each case. Also, the compound was classed as inactive in assay [2] and in assay [13].

For `O=[N+]([O-])c1ccccc1`, the result in [6] was inactive.

Take `COc1ccc2[nH]c3c(c2c1)CCNC3`: the Potency result in assay [1], in assay [15], in assay [16], in assay [7], in assay [8] and in [4] was “inactive” in each case. In addition, the Potency result in [5], in assay [9], in assay [10], in assay [12] and in assay [14] was “inactive” each time. Besides, in [2], the outcome was inactive.

For `C=CCN1CC[C@]23c4c5ccc(O)c4O[C@@H]2/C(=N/N=C2\CC[C@@]4(O)C6Cc7ccc(O)c8c7[C@@]4(CCN6CC=C)[C@@H]2O8)CC[C@@]3(O)C1C5`, the values for the Potency in [1] and in assay [5] were 2.82 µM (active) and 15.8 µM (active), respectively. Moreover, the Potency entry in assay [3], in assay [15], in assay [9], in assay [10], in assay [12] and in assay [14] was “inactive” each time. In addition, the outcome in assay [11] and in assay [13] was inactive.

Turning to `C[N+]1(C)CCOC(O)(c2ccc(-c3ccc(C4(O)C[N+](C)(C)CCO4)cc3)cc2)C1` (configuration not stated), the compound was classed as inactive in assay [17], in [2], in assay [11] and in [13]. For the same compound, the Potency result in assay [3], in [15], in [7], in assay [4], in assay [5] and in [9] was “inactive” in each case. Besides, the Potency result in assay [10] and in assay [12] was “inactive” in each case.

As to `Oc1cc(Cl)c(Cl)cc1Cl`, the result in [6] was inactive.

For the compound `NC(Cc1cc(O)c(O)cc1O)C(=O)O` (configuration not stated), the Potency result in [1], in assay [18], in assay [7], in assay [8], in [5] and in assay [12] was “inactive” throughout. The Potency was 1.41 µM (active) in assay [3], 3.16 µM (active) in [15], 0.656 µM (active) in assay [9] and 4.74 µM (active) in assay [10]. In addition, the outcome in assay [11] and in [13] was inactive.

With `Cc1sc2ccccc2c1CC1=NCCN1`, the result in assay [17], in assay [2], in [11] and in assay [13] was inactive. The Potency entry in assay [3], in [15], in [16], in assay [7], in assay [4] and in [5] was “inactive” throughout. Also, the Potency entry in assay [9], in [10], in assay [12] and in assay [14] was “inactive” in each case.

With `NC(=O)CI`, the Potency entry in assay [1], in [3], in assay [18], in [16], in assay [7] and in assay [4] was “inactive” each time. Also, the Potency result in assay [9], in assay [10] and in assay [12] was “inactive” throughout. Also, the compound was called inactive in assay [13]. For the same compound, in assay [14], the Potency was 19 µM (active).

Regarding `CC1OC1P(=O)(O)O` (configuration not stated), the Potency entry in assay [1], in assay [3] and in assay [5] was “inactive” each time. Further, in assay [2], the call was inactive.

On to `CC(C)(C)c1cc(C=C(C#N)C#N)cc(C(C)(C)C)c1O`, for which the Potency was 1 µM (active) in [1]; 2.33 µM (active) in assay [7]; 4.14 µM (active) in assay [8]; 2.51 µM (active) in assay [4]; 0.158 µM (active) in assay [5]. The Potency entry in assay [3], in assay [16], in [9] and in [10] was “inactive” throughout. Moreover, the outcome in assay [11] and in assay [13] was inactive.

With `O=CC=O`, the compound was called inactive in [6].

Regarding `COc1ccc2c(c1OC)C(=O)OC2C1c2cc3c(cc2CCN1C)OCO3` (configuration not stated), the Potency result in [1], in [3], in [4] and in assay [5] was “inactive” each time. Also, in [2], the result was inactive.

Turning to `CC(C)Nc1ccc(Nc2ccccc2)cc1`, the compound was called inactive in [6].

For the compound `O=Cc1ccco1`, the compound was called inactive in assay [6].

Take `CCOC(=O)c1ccccc1C(=O)OCC`: in assay [6], the call was inactive.

`ClC(Cl)(Cl)Cl`: the result in assay [6] was inactive.

`CC(C)NP(=O)(NC(C)C)OP(=O)(NC(C)C)NC(C)C`: the call in assay [17], in assay [2], in [11] and in [13] was inactive. Moreover, the Potency entry in [3], in [15], in assay [16], in [7], in assay [8] and in [4] was “inactive” each time. The Potency result in [5], in [9], in assay [10] and in assay [12] was “inactive” in each case.

On to `N#CC(C#N)=Cc1cc(O)c(O)c(O)c1`, for which, in assay [1], the Potency was 11.2 µM (active). In addition, in [2], the outcome was inactive. Further, the Potency entry in assay [3], in [4] and in [5] was “inactive” throughout.
